Calls of active or inactive are those of the source.
Key:
Albumin (Bos taurus) = Albumin (Bos taurus) (UniProt P02769); assay: compounds binding labelled BSA control protein – biochemical, small-molecule microarray, Alexa647 label, 635/667 nm fluorescence, artefact control for SMM control protein annotation, profiling panel (AID 1118); conditions: BSA-A647 binding, fluorescence 635 nm, higher = more signal;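 further: score merges 667 nm emission intensity and signal-to-noise per printed compound spot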
Sequence of Albumin (Bos taurus) (P02769 whole entry, looked up): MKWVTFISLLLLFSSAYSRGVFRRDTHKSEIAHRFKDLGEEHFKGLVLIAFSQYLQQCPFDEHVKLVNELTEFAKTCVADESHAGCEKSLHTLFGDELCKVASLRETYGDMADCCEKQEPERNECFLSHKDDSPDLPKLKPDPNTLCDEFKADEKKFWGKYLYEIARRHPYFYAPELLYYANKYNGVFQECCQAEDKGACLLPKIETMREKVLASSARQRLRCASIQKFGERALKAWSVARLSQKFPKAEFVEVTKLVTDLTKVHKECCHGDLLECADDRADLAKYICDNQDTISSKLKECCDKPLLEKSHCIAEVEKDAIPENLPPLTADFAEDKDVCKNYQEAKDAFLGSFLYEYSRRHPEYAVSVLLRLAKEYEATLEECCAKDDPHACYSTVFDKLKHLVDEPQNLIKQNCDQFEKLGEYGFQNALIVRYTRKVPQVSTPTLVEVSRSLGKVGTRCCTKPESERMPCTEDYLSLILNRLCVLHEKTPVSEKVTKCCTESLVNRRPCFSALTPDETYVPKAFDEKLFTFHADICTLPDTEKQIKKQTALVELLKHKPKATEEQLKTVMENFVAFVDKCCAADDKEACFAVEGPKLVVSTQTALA

[1] = probe aXIP binding to arrayed compounds – biochemical, NeuroSMM set, 635/667 nm fluorescence, primary screen (AID 1119); conditions: small-molecule microarray, higher = more signal, called active from +8 up or from −8 down;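 further: probe is the protein aXip251-270 applied at 1 µg/mL to compound-printed slides; binding of probe to printed compounds measured as 667 nm fluorescence plus signal to noise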
[2] = probe aNOTCH3 binding on compound microarray – biochemical, small-molecule microarray, 635/667 nm fluorescence, primary screen (AID 1120); conditions: higher = more signal;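 further: probe is a biotin-tagged antibody raised against NOTCH3 rather than NOTCH3 protein; score merges spot fluorescence near 667 nm with spot signal to noise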
[3] = probe aNOTCH2 binding on compound microarray – biochemical, small-molecule microarray, 635/667 nm fluorescence, primary screen (AID 1121); conditions: higher = more signal;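 further: score merges feature fluorescence read at 667 nm with its signal to noise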
[4] = target: Carbonic anhydrase 2 (Homo sapiens) (UniProt P00918); assay: compounds binding carbonic anhydrase 2 – biochemical, small-molecule microarray, Alexa647-labelled CAII, profiling panel (AID 1122); conditions: CAII-A647 binding fluorescence, higher = more signal
[5] = COS7 lysate on small-molecule microarray, probe aHis, 635 nm (AID 1123); conditions: COS7 cell lysate, fluorescence, higher = more signal;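 further: z-score combines 667nm fluorescence intensity with signal-to-noise per printed compound spot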
[6] = probe aLAP1 signal on lysate-treated microarray – cell lysate, small-molecule microarray, COS7 lysate, primary screen (AID 1124); conditions: probe aLAP1, fluorescence, higher = more signal;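 further: lysate comes from COS7 cells expressing LAP1 and is applied at 0.3 µg/mL; score merges spot fluorescence near 667 nm with signal-to-noise over triplicate slides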
Sam68 (KHDRBS1) = assay: compounds binding KHDRBS1 protein – biochemical, small-molecule microarray, 635 nm fluorescence, primary screen (AID 1125); conditions: higher = more signal;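 further: score merges 667 nm channel intensity with signal to noise over triplicate slides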
[7] = tested on: Chordin-like protein 2 (CHRDL2); assay: compounds binding chordin-like 2 – biochemical, small-molecule microarray, 635 nm fluorescence, primary screen (AID 1126); conditions: fluorescence 635 nm, higher = more signal;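 further: printed compound slides probed with Chrdl2 protein at 4 µg/mL for 1 h at 4 C; score merges 667 nm emission intensity with signal to noise over three replicate slides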
[8] = target: Concanavalin-A (Canavalia ensiformis) (UniProt P02866); assay: compounds binding concanavalin A lectin – biochemical, small-molecule microarray, Alexa647 label, 635 nm, artefact control for SMM control protein annotation, primary screen (AID 1127); conditions: ConA-A647 binding fluorescence, higher = more signal;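 further: z combines 667 nm emission intensity with signal-to-noise across three replicate slides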
Sequence of Concanavalin-A (Canavalia ensiformis) (P02866 whole entry, looked up): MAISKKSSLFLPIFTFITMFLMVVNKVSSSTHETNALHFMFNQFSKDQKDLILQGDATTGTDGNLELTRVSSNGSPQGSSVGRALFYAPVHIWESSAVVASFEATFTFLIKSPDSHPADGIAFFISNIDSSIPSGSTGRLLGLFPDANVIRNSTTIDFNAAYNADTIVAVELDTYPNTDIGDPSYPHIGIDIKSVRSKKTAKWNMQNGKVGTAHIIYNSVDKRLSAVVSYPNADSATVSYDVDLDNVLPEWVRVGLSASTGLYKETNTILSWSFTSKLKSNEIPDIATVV

SMILES | composite z-score (Albumin (Bos taurus)) | composite Z-score [1] | composite z-score [2] | composite z-score [3] | composite z-score [4] | composite z-score [5] | composite z-score [6] | composite z-score (Sam68 (KHDRBS1)) | composite z-score [7] | composite z-score [8]
Cc1c(NC(=O)/C(C#N)=C/c2ccccc2Cl)c(=O)n(-c2ccccc2)n1C | 0.942 | -0.683 (inactive) | -0.0048 | -0.011 | 0.704 | 1.08 | 0.237 | 0.247 | 0.107 | 0.996
CO[C@H]1O[C@H](CO)[C@@H](OC(=O)Nc2cccc(F)c2)[C@H](OC(=O)Nc2ccccc2-c2ccccc2)[C@H]1OC(=O)Nc1ccccc1-c1ccccc1 | -0.8 | 0.55 (inactive) | 0.206 | -0.0226 | 0.577 | 2.33 | 0.57 | 1.3 | 0.484 | 0.924
CN1C(=O)C2C=CC(C(O)c3cc(C(F)(F)F)cc(C(F)(F)F)c3)N(Nc3ccccc3)C2C1=O (stereo not given) | 0.969 | 0.309 (inactive) | -0.149 | -0.147 | 0.831 | 2.96 | -0.23 | 0.891 | -0.616 | -0.0932
O=C1C2C=CC(C(O)c3ccc(I)cc3)N(Nc3ccccc3)C2C(=O)N1c1ccccc1 (stereo not given) | 0.778 | 0.284 (inactive) | 0.273 | 0.11 | 0.738 | 2.87 | 0.635 | 1.34 | -0.409 | 1.16
COC(=O)C(CC#Cc1ccc2c(c1)[C@]1(C(=O)N2)[C@H](c2ccc(O)cc2)N2[C@H](c3ccccc3)[C@H](c3ccccc3)OC(=O)[C@H]2[C@@H]1C(=O)N1CCCCCCC1)C(=O)OC | 0.631 | 1.71 (inactive) | 1.29 | -0.0586 | 0.816 | 2.46 | 1.18 | 1.29 | 1.13 | 1.14
COCCOC(=O)N1C(=O)[C@@]2(c3cc(C#CC4(O)CCCCCC4)ccc31)[C@H](c1ccc(OCCO)cc1)N1[C@H](c3ccccc3)[C@H](c3ccccc3)OC(=O)[C@H]1[C@@H]2C(=O)Nc1nc2ccccc2s1 | 0.729 | 0.526 (inactive) | 0.5 | -0.0009 | 0.161 | 0.804 | 0.388 | 1.3 | 0.58 | 1.11
C=CCNC(=O)[C@@H]1[C@H]2C(=O)O[C@H](c3ccccc3)[C@H](c3ccccc3)N2[C@H](c2ccc(O)cc2)[C@@]12C(=O)Nc1ccc(C#CCC(C(=O)OC)C(=O)OC)cc12 | 0.0825 | -0.136 (inactive) | -0.0647 | -0.0907 | 0.336 | 1.52 | 0.123 | 1.33 | 0.231 | 0.933
CC(C)c1ccc(NN2C(C(O)Cc3ccccc3)C=CC3C(=O)N(c4ccccc4)C(=O)C32)cc1 (stereo not given) | 0.999 | 0.221 (inactive) | 0.428 | 0.0383 | 0.751 | 2.65 | 0.0643 | 1.31 | -0.209 | 1.14
[N-]=[N+]=Nc1ccccc1[C@@H]1OC(c2ccc(OCCCO)cc2)=N[C@]1(Cc1ccccc1)C(=O)NCc1ccccc1 | 0.955 | -0.128 (inactive) | 0.367 | 0.156 | 0.379 | 2.74 | 1.13 | 1.3 | -0.553 | 1.18
Cc1ccccc1C(O)C1C=CC2C(=O)NC(=O)C2N1Nc1ccc(Cl)cc1Cl (stereo not given) | 0.709 | 1.42 (inactive) | -0.0653 | -0.0453 | 0.558 | 2.4 | 1.1 | 0.965 | 0.291 | 0.814
COCCOC(=O)N1C(=O)[C@@]2(c3cc(C#Cc4ccc(OC)cc4)ccc31)[C@H](c1ccc(OCCO)cc1)N1[C@H](c3ccccc3)[C@H](c3ccccc3)OC(=O)[C@H]1[C@@H]2C(=O)Nc1nc2ccccc2s1 | 0.862 | -0.436 (inactive) | -0.0967 | 0.0402 | 0.309 | 1.3 | 0.176 | 1.29 | -0.122 | 1.13
COC(=O)[C@@]1(Cc2ccc(F)cc2)[C@H]2c3cc(C(=O)N(C)C)n(Cc4ccc(O)c(OC)c4)c3C[C@H]2CN1C(=O)c1ccccc1 | 0.862 | -0.136 (inactive) | 0.416 | -0.127 | 0.659 | 1.08 | -0.0606 | 0.607 | -0.109 | 0.862
CN1C=C(C(=O)OCCS(C)(=O)=O)C(C(=O)OCCS(C)(=O)=O)=CC(c2ccc(CO)cc2)=CC1c1cccs1 (stereo not given) | 0.232 | 0.142 (inactive) | 0.0026 | -0.0936 | 0.812 | 0.848 | 0.279 | 0.645 | 0.318 | 0.64
COCC(=C=CC[C@@H](O)c1ccc(OCCO)cc1)CCO | -0.201 | 1.21 (inactive) | -0.17 | -0.0859 | 0.838 | 1.25 | 0.83 | 0.847 | 0.136 | -0.139
CN1C(=O)C2C(C1=O)C1C=C(CCCO)C2C(C2CC2)N1Cc1cc2c(cc1Br)OCO2 (stereo not given) | 0.984 | 1.32 (inactive) | 0.201 | -0.0097 | 0.756 | 2.63 | 1.25 | 1.18 | 0.0995 | 0.738
CC(C)CNC(=O)[C@@H]1c2ccccc2C(=O)N(C2CCCCC2)[C@H]1c1ccc(CO)cc1 | -0.183 | 1.32 (inactive) | -0.159 | -0.118 | 0.694 | 2.44 | -0.264 | 0.369 | -0.718 | -0.0374
CCCCCN1CC=CC23O[C@@H]4C=CCOC(=O)[C@@H]4[C@H]2C(=O)N(CCO)[C@@H]3C1=O (stereo not given in full) | -0.141 | 0.403 (inactive) | -0.221 | -0.14 | 0.907 | 1.28 | -0.0117 | -0.263 | -1.33 | -0.502

Reference: PubChem BioAssay
